# PRMT1 inh – PRMT1 methyltransferase inhibitors, primary screen, biochemical, fluorescence polarization | AID 652257, 2013 | recombinant PRMT1, activity-based probe fluorescence polarization | 370,000 compounds, 1.3% hits | Protein arginine N-methyltransferase 1 (Homo sapiens), Q99873 | inhibition, % at 2.79 µM;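 active = inhibition above about 21% made by adding two undisclosed values, limit read from the data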
# UHRF1 MBD2 ctr – UHRF1 methylated DNA binding inhibitors, primary screen, counter-screen for MBD2 inhibitor project, biochemical, TR-FRET, human UHRF1, single concentration; E3 ubiquitin-protein ligase UHRF1 (Homo sapiens), Q96T88; UHRF1 binding to methylated oligo; inhibition, % at 4.4 µM; 370,000 compounds, 0.75% hits; AID 687016, 2013; in the data active = inhibition above about 21%;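 also: UHRF1 SRA domain binding a hemimethylated CpG hairpin DNA probe; 0% = median of test compound wells and 100% = reference inhibitor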
# Target sequence (Q96T88 whole entry, looked up, the tested form may be a part): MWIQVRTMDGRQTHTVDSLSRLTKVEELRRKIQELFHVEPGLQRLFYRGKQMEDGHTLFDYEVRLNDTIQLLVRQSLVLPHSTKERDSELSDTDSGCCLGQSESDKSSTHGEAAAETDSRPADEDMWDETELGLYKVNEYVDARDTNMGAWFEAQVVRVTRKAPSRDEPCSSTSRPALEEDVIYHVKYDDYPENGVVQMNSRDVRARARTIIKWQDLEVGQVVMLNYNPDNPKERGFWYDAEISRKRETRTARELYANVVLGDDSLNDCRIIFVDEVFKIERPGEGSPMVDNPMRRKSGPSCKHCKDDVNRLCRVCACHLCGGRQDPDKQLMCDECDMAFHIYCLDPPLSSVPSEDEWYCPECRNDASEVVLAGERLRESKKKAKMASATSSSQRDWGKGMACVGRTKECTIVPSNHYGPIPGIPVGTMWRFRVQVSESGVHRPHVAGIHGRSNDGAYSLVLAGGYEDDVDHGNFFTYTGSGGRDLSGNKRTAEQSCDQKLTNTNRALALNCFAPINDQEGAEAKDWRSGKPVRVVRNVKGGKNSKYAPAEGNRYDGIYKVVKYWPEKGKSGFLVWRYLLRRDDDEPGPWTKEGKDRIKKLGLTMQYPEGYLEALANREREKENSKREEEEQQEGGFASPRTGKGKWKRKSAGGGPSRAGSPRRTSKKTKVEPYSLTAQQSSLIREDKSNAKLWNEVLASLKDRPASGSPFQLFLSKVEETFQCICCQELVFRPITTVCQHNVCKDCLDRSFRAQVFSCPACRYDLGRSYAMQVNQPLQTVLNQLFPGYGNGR
# LEDGF integ inh – blockers of LEDGF/p75-dependent integrase strand transfer – biochemical, TR-FRET, high throughput, primary screen | HIV-1 integrase (with human LEDGF/p75) | TR-FRET IN-LEDGF/p75 DNA integration, Eu/Cy5 | inhibition, % at 3.7 µM | 370,000 compounds, 0.64% hits | AID 743269, 2014;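 active = inhibition above the screen-wide mean plus 3 SD, cut at about 13% in these data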;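 also: signal is the Cy5 over europium emission ratio at 671 and 618 nm; 0% = plate median of compound wells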
# MBD2 inh – inhibitors of MBD2 binding to methylated DNA, primary screen, biochemical, TR-FRET, DNA-binding domain, human. 370,000 compounds, 0.31% hits. inhibition, % at 4.4 µM. Methyl-CpG-binding domain protein 2 (Homo sapiens), Q9UBB5. MBD2 binding to methylated oligonucleotide; in the data active = inhibition above about 13%
# PRMT1 confirm – PRMT1 methyltransferase inhibitors, confirmation, biochemical, fluorescence polarization, triplicate. shares compounds with PRMT1 inh. recombinant His-PRMT1, activity-based probe fluorescence polarization. inhibition, % at 2.79 µM. 3,300 compounds, 42% hits. AID 687036, 2013;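 active = mean inhibition across replicates above the hit cutoff derived for the earlier primary screen, cut at about 22% in these data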
# An asterisk follows results filed as active; · = not tested or not shown. The list is not random: actives were taken first. Their share in the collection is about 2.5%.
SMILES,PRMT1 inh,UHRF1 MBD2 ctr,LEDGF integ inh,MBD2 inh,PRMT1 confirm
O=C(COC(=O)C1=COCCO1)NC(=O)c1ccc(OC(F)F)cc1,-4,-2,-3,5,·
Cn1nccc1NC(=O)CSCC(=O)O,-1,0,-5,-6,·
COc1cc2c(C#N)c(N3CCOCC3)nc(N)c2c(N)n1,6,-11,2,-1,·
CCn1c(SCC(=O)c2ccccc2)nc2sc3c(c2c1=O)CCN(C)C3,55*,2,-1,-1,14
Cc1ccc(C2C3=C(CC(C)(C)CC3=O)Nc3[nH]c(=S)[nH]c(=O)c32)cc1 (configuration not stated),52*,2,5,-6,5
CC(=O)Nc1ccc2c(=O)n(-c3ccccc3)sc2c1,86*,-3,-3,3,91*
O=C(Nc1cccc(S(=O)(=O)Nc2ccccc2F)c1)c1ccc2ccccc2n1,43*,1,-3,1,12
COc1ccc(CCNC(=O)c2cc3c(C)nccc3[nH]c2=O)cc1OC,3,5,-2,5,·
CC(=O)Nc1ccc2c(c1)nc(CCN1CCN(C)CC1)n2C,-5,1,-4,4,·
Cc1ccccc1-c1nnnn1C1CCS(=O)(=O)C1 (configuration not stated),2,0,-3,3,·
COc1cc(NC(=O)c2ccccc2)c(OC)cc1Cl,-1,0,0,-1,·
COc1ccc(C2CC(=O)N3CN(c4ccc(C)c(Cl)c4)CSC3=C2C#N)cc1OC (configuration not stated),41*,-2,0,0,25*
O=c1c2ccccc2sn1-c1ccccc1F,89*,1,-2,2,96*
O=C(/C=C/c1ccccc1)CCN1CCCCC1,25*,1,-3,-2,50*
Cc1ccnc(NC(=S)N2CC3CN(c4cccc(C(F)(F)F)c4)CC3C2)c1 (configuration not stated),25*,0,11,0,23*
O=C(CSc1ncccn1)c1ccccc1Br,57*,6,-1,0,38*
Cc1cc[n+](-c2[nH]c(=O)sc2/C=N/N=C(\[O-])c2ccncc2)cc1C,2,-5,0,-3,·
COc1ccccc1N1C(=O)c2cccc3c(N(C)CCO)ccc(c23)C1=O,66*,-28,1,-18,47*
CC(C)NC(=S)NNc1nc2ccccc2s1,60*,0,-6,2,57*
COC(=O)[C@@]1(Cc2ccccc2)[C@H]2C(=O)N(C)C(=O)[C@H]2[C@H]2CN=C(SCC(=O)c3ccccc3)N21,45*,-1,-2,-5,33*
CN(C)c1ccccc1-c1cc(NC=O)c2ncc(-c3cccc(C(F)(F)F)c3)n2c1,135*,14,0,42*,25*
COc1ccc(/C=C2\SC(c3ccc(C)cc3)=NC2=O)cc1OC,19,5,-3,-2,·
CC(C)(C)n1nnnc1C(c1ccccc1)N1CCN(c2ccc(C(F)(F)F)cn2)CC1 (configuration not stated),0,-1,0,-5,·
CC(=O)NCCN=C(C)c1sc2ccccc2c1O,25*,-4,-5,-2,21*
C/C(=N\NC(=O)c1nnn(-c2nonc2N)c1-c1ccc2c(c1)OCO2)c1cccs1,2,3,-6,4,·
CCC(Oc1ccccc1)C(=O)Nc1nc2ccccc2[nH]1 (configuration not stated),26*,3,-2,5,21
Cn1c(CC(=O)c2ccc(Br)cc2)[n+](C)c2ccccc21,0,-1,-1,-3,·
O=C(CSC1=NCCN1)C1COc2ccccc2O1 (configuration not stated),34*,-2,-1,0,42*
CC(O)(c1cccnc1)c1nc(/C=C/c2ccccc2)cs1 (configuration not stated),1,-2,1,-5,·

# Compound activity: PubChem BioAssay, The Scripps Research Institute Molecular Screening Center
